Screening data as filed in PubChem BioAssay.
Pf growth 48h = Primary qHTS for delayed death inhibitors of the malarial parasite plastid, 48 hour incubation. actives 5.9% (n = 310,000). P. falciparum luciferase growth in erythrocytes, 48 h. Potency, µM (titrated, usually from 28.7 µM), hits mostly inhibitors
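Parasite viability was followed by luminescence of a genomically integrated firefly luciferase. Cultures held 0.1% parasitemia at 2% hematocrit (final), incubated under 5% CO2 at 37 C.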
Pf growth 96h = Primary qHTS for delayed death inhibitors of the malarial parasite plastid, 96 hour incubation; P. falciparum luciferase reporter growth, 96 h; AID 504834, 2011; Potency, µM (top dose mostly 28.7 µM), most hits filed as inhibitors; actives 6.9% (n = 320,000)
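P. falciparum expressing integrated firefly luciferase grown in erythrocytes (2% hematocrit, 0.05% parasitemia final) with compounds for 96 hours at 37 C, 5% CO2. Growth inhibition read as loss of luminescence after adding luciferase detection reagent.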
NS1 function inh = qHTS Assay for Inhibitors of Influenza NS1 Protein Function. Potency, µM (top dose mostly 46.1 µM). actives 0.4% (n = 270,000); calls by dose curve; further: actives are rising curves; nearly all actives have a fitted effect of over 50% in size
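A cell-based growth assay was used: compounds that relieve NS1-induced slow growth of budding yeast raise OD600. Assay medium was yeast nitrogen base with ammonium sulphate and -URA supplement, pH 6.0, with 2% galactose.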
AMA1 RON2 block = qHTS for Inhibitors of AMA1-RON; Towards Development of Antimalarial Drug Lead: Primary Screen | actives 0.2% (n = 360,000) | Potency, µM (titrated, usually from 58.2 µM), usual class: inhibitors | AlphaScreen AMA1-biotinylated RON2 peptide binding; further: nearly all actives have a fitted effect of over 45% in size
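AMA1 (3D7) with his tag at 25 nM final met compounds first, then biotinylated RON2 peptide at 25 nM; detection used donor plus acceptor beads, 10 µg/mL apiece, read by AlphaScreen after 30 min at room temperature.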
Sm TGR block = qHTS Assay for the Inhibitors of Schistosoma Mansoni Peroxiredoxins; Potency, µM (highest dose often 114 µM), actives largely listed as inhibitors; actives 3% (n = 360,000); Schistosoma mansoni thioredoxin glutathione reductase (TGR), Q962Y6; purified TGR, DTNB reduction, TNB absorbance 405 nm; further: nearly all actives have a fitted effect of over 60% in size
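TGR 20 nM + NADPH 100 uM (dispensed conc.), cpd preinc 15 min RT; start with NADPH (500 uM addition) then DTNB (15 mM addition). Kinetic TNB absorbance, 405 nm filter. Four-parameter Hill fit across titration.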
Hits are given with their value; n = inactive; u = inconclusive; x = no result given; [ ] = remark or other dose. A selection: hits, their analogues and other compounds. The true share with any hit is near 11%. Unless noted, the call rests on the fitted dose curve; in most records, active means well fitted curve in the direction sought with a large enough effect; inconclusive means small, poorly fitted or top-dose-only effect, or another doubt; inactive means no such curve, though single readings can be large; an effect the other way counts as inactive or inconclusive.

SMILES | Pf growth 48h | Pf growth 96h | NS1 function inh | AMA1 RON2 block | Sm TGR block
Cc1oc(-c2ccc(Cl)cc2)nc1CN1CCC(C(=O)NCCCN2CCCC2=O)CC1 | x | u | n | n | n
COc1cccc(C2C(C(=O)Nc3ccc(C)cc3C)=C(C)Nc3ncnn32)c1OC (stereo unspecified) | 12µM | n | n | n | n
Nc1ccc(O)c(-c2nc3ccccc3s2)c1 | u | u | n | n | n
CN(CCc1ccccc1)C1CCCN(S(=O)(=O)CC(F)(F)F)C1 (stereo unspecified) | n | 10.4µM | n | n | u
O=C(c1cccc(NS(=O)(=O)c2cccc(F)c2)c1)N1CCCC1 | n | u | n | n | n
Cc1nc(-c2ccc(F)cc2)c(CC(=O)N(C)CC(=O)Nc2ccccc2Cl)s1 | n | 13.1µM | x | n | n
CCOc1ccc(C(=O)Nc2nnc(SCc3cc(=O)n4ccccc4n3)s2)cc1 | x | x | x | x | n
N=c1c2c(ncn1CCCO)Oc1cc(O)ccc1C2c1ccccc1 (stereo unspecified) | u | u | n | n | n
CCNS(=O)(=O)c1c(C)cc(C)c(N(C)S(=O)(=O)c2ccccc2)c1C | u | n | x | n | n
CCOc1ccc(C(C)NC(=S)NCc2ccc(Cl)cc2)cc1 (stereo unspecified) | u | 5.2µM | n | n | n
Cc1ccc(NC(=O)CSc2nnc(CCCCCNC(=O)OC(C)(C)C)o2)c(C)c1 | n | 13.1µM | n | n | n
CCOC(=O)Nc1cc(C)ccc1OC | n | n | n | n | n
Cn1c(=N)n(CC(=O)c2ccc(F)cc2)c2ccccc21 | x | n | n | n | n
COc1ccc(NS(=O)(=O)c2ccc(N3CCOCC3)c(NC(=O)C(C)C)c2)cc1 | u | n | x | n | n
CCOC(=O)c1nnn(-c2nonc2N)c1CSc1ccc(C)cc1 | u | n | n | n | n
O=[N+]([O-])c1ccc(S(=O)(=O)N2CCN(c3ccnc4cc(Cl)ccc34)CC2)cc1 | 5.22µM | 2.62µM | n | n | n
Cc1cc2ccccc2n1CCNC(=O)c1ccc(Br)o1 | u | u | n | u | 12.6µM
COc1ccccc1Nc1c2c(nc3ccccc13)CCC2 | 8.3µM | u | n | n | n
CC(C)c1ccc(C2c3[nH]c4ccccc4c3C[C@H]3C(=O)N(c4ccccc4C(=O)N4CCC[C@H]4C(=O)O)C(=O)N23)cc1 (stereo partly specified) | 6.6µM | u | n | n | n
COc1cc2ncnc(Nc3ccc(F)c(Cl)c3)c2cc1OCCCN1CCOCC1 | 0.54µM | x | x | x | x
O=C1NC(=O)/C(=C/c2ccc(-c3cccc([N+](=O)[O-])c3)o2)S1 | n | u | n | n | n
COc1ccc(Cl)cc1NC(=O)CN(C)C(=O)Cc1ccc2c(c1)CCC2 | u | n | n | n | n
O=C(Cn1nc(-c2ccco2)ccc1=O)Nc1cc(Cl)ccc1Cl | u | n | n | n | 5.62µM
CC(C1CC1)N(Cc1ccccc1)C(=O)NC(=O)c1ccccc1 (stereo unspecified) | n | n | x | n | n
N#Cc1cc2sc3nnc(-c4ccncc4)n3c2cc1C#N | 13µM | u | n | n | n
SMILES | Pf growth 48h | Pf growth 96h | NS1 function inh | AMA1 RON2 block | Sm TGR block
COc1ccc(-c2nc(C)c(CCNC(=O)c3c(F)cccc3F)s2)cc1 | x | x | x | x | n
CCc1cccc(NC(=O)c2ccc3c(=O)n4c(nc3c2)CCCCC4)c1 | u | n | n | n | n
CCc1ccc(OCC(=O)NC(NC(=S)Nc2ccc(Cl)cc2)C(Cl)(Cl)Cl)cc1 (stereo unspecified) | u | 13µM | n | n | n
N#Cc1cccc(C(c2nnnn2C2CCCC2)N2CCCCCC2)c1 (stereo unspecified) | u | 12µM | n | n | n
COc1ccc(-c2nc(CN3CCC(c4ccccc4)CC3)c(C)o2)cc1OC | 12µM | 13µM | n | n | u
Cc1cccc(NC2=NC(C)(C)N=C(N)N2)c1 | 0.0059µM | n | n | n | n
Cc1cccc(-n2c(SCC(=O)NCc3ccc4c(c3)OCO4)nc3ccccc3c2=O)c1 | u | u | n | n | n
Cc1cccc(NCc2ccc(O)c3ncccc23)c1 | n | u | n | n | 0.1µM
Cc1cc(CNC(=O)c2cc(Br)ccc2Cl)nn1C | n | x | n | n | n
CCc1c(C)sc(NC(NC(C)=O)(C(=O)OC)C(F)(F)F)c1C#N (stereo unspecified) | n | u | n | n | 50.1µM
COc1cccc(Nc2ccc(C(=O)O)cc2[N+](=O)[O-])c1 | n | n | n | n | n
COCCn1ccc2c(OCC(=O)NCCc3ccccc3)cccc2c1=O | u | u | x | n | n
CCOc1ccc(-c2c(C(=O)N/N=C/c3ccc(Cl)cc3)nnn2-c2nonc2N)cc1 | 9.3µM | u | n | n | n
Cc1cc(O)c(C(C)C)cc1N=Cc1cc([N+](=O)[O-])ccc1O | u | u | n | n | u
CN(C)S(=O)(=O)c1ccc(S(=O)(=O)N(CC(=O)Nc2ccccc2)CC2CCCO2)cc1 (stereo unspecified) | n | 11.7µM | n | n | n
COc1ccccc1N1CCN(CCCCN2C(=O)C3CCCN3C2=O)CC1 (stereo unspecified) | x | x | x | n | x
Cc1ccc(C(C)NC(=O)Cc2cccs2)c(C)c1 (stereo unspecified) | n | n | n | n | n
O=C(C[n+]1cccc(CNC(=O)c2ccc(OC(F)F)cc2)c1)Nc1ccc(SC(F)F)cc1 | 1.7µM | 0.17µM | n | n | n
O=C1CCCN1CCCNC(=S)Nc1ccc(Cl)cc1Cl | n | n | x | n | 89µM
CC(Sc1nnc(-c2cccs2)n1-c1ccccc1)C(=O)NCc1ccco1 (stereo unspecified) | n | x | n | n | 44.7µM
CCOC(=O)[C@H]1[C@H]2COc3ccc(Br)cc3[C@@H]2N2C(=O)CN(Cc3ccccc3)C(=O)[C@@]12C | u | u | x | n | n
CCCCOc1[nH]c2nc(-c3ccco3)n(Cc3ccco3)c(=N)c2c1C#N | 5.86µM | n | n | n | u
O=C1C=C(c2cccc(Br)c2)C[C@@H](c2ccc(Cl)cc2)C1 | x | x | x | n | x
COc1ccc2c(c1OC)C(=O)OC2n1c(O)c(N=NC(C)=O)c2ccccc21 (stereo unspecified) | n | n | n | n | n
CS(=O)(=O)c1ccc(-c2nnn(CC(=O)N3CCCCC3)n2)cc1 | n | 12µM | n | n | n
COc1cc(-c2noc(-c3nnn(-c4ccc(Cl)cc4)c3C)n2)cc(OC)c1OC | x | x | x | x | n
CCc1cc(C(=O)N2CCN(S(=O)(=O)c3ccc(Cl)cc3)CC2)sc1C | 9.3µM | 9.3µM | x | n | n
CCOC(=O)N/N=C\c1ccc([N+](=O)[O-])s1 | u | u | x | n | n
CCOC(=O)C1=C(CN2CCC(C)CC2)NC(=O)NC1c1ccc(F)cc1 (stereo unspecified) | x | x | x | x | n
CC(=O)Oc1c(/C=C(\C#N)C(N)=O)[nH]c2ccccc12 | 10µM | n | n | n | n
